Test results reported in the supplement of paper PMC11732987, “Enantioselective OTUD7B fragment discovery through chemoproteomics screening and high-throughput optimisation” (Communications Chemistry, 2025).

Assays:
Assay in all cases: log2 ratio of Biotin-Ahx-Ub-VS probe labelling (fragment/DMSO); higher = less target engagement (more negative = stronger competition), active = hit call of the paper (q ≤ 0.05, log2 ratio ≤ -1)
Conditions in all cases: compound concentration: 200 uM; treatment time: 3 h
USP34 = USP34 (UniProt Q70CQ2)
How it was run: (§1)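 HEK293T lysate in Tris/CHAPS/IGEPAL buffer with protease inhibitors (495 µg per sample) was given fragment at 200 µM or vehicle for 3 h, in triplicate. It then received Biotin-Ahx-Ub-VS at 0.5 µM final for 1 h. Labelled DUBs were NeutrAvidin-enriched, digested with LysC and trypsin, and run by diaPASEF LC-MS/MS. Values are average log2 fragment/vehicle ratios by unpaired t-test on global-median-normalised Spectronaut quantities of proteins with ≥2 unique peptides.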

USP36 = target: T1, USP36 (UniProt Q9P275)
T1 sequence (whole entry): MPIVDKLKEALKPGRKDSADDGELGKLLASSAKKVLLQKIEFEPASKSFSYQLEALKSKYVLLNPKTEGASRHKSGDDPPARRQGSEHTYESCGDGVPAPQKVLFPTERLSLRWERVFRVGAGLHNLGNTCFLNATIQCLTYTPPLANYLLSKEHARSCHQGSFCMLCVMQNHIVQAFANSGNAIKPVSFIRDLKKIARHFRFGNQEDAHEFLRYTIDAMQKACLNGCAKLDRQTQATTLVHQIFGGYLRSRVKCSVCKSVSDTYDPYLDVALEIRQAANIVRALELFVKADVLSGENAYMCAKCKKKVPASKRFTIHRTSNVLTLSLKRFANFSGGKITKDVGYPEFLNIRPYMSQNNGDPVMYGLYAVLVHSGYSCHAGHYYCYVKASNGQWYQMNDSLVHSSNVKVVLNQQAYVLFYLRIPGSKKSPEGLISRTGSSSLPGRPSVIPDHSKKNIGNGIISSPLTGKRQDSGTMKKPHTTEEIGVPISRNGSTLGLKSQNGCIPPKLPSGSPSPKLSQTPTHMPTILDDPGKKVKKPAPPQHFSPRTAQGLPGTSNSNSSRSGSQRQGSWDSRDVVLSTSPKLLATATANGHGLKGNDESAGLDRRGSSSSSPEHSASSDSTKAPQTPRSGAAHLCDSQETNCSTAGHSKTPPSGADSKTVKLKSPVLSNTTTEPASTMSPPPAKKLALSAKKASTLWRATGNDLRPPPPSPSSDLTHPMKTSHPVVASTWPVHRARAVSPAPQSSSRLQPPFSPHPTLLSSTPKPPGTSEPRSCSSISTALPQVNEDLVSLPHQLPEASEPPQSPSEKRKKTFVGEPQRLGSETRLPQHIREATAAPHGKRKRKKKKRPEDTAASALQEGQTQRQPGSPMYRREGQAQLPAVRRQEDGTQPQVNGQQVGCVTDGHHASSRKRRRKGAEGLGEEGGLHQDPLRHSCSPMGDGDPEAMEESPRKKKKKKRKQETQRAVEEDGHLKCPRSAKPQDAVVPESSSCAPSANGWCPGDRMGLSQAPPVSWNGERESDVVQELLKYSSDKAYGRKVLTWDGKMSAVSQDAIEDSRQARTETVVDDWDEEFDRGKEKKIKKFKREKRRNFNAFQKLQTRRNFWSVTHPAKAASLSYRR
How it was run: as §1

USP38 = target: T2, USP38 (UniProt Q8NB14)
T2 sequence (whole entry): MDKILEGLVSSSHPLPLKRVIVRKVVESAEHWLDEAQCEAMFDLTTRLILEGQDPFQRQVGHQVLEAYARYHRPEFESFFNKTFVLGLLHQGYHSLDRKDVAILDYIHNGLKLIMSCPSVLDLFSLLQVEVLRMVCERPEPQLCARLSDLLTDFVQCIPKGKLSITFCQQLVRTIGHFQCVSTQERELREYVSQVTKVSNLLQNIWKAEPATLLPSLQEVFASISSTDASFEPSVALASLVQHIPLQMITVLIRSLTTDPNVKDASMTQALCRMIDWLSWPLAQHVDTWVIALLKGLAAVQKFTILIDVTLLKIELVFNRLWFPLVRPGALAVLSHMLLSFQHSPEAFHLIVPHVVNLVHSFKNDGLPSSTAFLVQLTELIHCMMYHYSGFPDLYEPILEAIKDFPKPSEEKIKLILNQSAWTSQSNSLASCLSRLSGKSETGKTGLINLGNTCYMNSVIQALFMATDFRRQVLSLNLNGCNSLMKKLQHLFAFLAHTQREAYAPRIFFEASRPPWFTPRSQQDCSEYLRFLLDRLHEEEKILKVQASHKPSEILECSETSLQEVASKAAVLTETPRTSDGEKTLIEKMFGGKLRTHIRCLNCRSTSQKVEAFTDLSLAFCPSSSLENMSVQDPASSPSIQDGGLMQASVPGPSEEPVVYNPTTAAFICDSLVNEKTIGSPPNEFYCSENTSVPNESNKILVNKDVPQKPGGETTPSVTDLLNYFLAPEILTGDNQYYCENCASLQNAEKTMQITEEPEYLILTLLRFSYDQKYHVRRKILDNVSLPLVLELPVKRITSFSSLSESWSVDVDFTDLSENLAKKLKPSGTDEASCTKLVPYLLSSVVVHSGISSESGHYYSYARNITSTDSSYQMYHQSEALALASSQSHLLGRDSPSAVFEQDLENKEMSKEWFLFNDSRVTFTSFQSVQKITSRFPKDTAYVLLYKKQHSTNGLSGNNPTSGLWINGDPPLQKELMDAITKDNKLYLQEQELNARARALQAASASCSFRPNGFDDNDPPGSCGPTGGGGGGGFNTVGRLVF
How it was run: as §1

USP39 = target: T3, USP39 (UniProt Q53GS9)
T3 sequence (whole entry): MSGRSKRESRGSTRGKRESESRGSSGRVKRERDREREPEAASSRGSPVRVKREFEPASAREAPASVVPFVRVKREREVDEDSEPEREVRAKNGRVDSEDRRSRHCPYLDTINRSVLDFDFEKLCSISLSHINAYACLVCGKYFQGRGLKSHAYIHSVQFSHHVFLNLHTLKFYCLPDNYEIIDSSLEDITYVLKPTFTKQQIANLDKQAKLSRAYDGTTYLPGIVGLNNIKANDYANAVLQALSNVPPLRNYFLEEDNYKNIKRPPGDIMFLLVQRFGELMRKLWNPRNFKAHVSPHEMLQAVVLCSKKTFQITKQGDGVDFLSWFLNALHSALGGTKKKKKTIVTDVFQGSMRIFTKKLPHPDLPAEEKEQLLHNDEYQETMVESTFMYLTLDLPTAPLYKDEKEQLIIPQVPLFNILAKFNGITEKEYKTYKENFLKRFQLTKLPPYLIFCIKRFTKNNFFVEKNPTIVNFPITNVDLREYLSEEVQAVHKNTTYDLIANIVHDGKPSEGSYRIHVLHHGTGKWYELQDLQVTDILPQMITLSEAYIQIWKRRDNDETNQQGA
How it was run: as §1

USP4 = target: T4, USP4 (UniProt Q13107)
T4 sequence (whole entry): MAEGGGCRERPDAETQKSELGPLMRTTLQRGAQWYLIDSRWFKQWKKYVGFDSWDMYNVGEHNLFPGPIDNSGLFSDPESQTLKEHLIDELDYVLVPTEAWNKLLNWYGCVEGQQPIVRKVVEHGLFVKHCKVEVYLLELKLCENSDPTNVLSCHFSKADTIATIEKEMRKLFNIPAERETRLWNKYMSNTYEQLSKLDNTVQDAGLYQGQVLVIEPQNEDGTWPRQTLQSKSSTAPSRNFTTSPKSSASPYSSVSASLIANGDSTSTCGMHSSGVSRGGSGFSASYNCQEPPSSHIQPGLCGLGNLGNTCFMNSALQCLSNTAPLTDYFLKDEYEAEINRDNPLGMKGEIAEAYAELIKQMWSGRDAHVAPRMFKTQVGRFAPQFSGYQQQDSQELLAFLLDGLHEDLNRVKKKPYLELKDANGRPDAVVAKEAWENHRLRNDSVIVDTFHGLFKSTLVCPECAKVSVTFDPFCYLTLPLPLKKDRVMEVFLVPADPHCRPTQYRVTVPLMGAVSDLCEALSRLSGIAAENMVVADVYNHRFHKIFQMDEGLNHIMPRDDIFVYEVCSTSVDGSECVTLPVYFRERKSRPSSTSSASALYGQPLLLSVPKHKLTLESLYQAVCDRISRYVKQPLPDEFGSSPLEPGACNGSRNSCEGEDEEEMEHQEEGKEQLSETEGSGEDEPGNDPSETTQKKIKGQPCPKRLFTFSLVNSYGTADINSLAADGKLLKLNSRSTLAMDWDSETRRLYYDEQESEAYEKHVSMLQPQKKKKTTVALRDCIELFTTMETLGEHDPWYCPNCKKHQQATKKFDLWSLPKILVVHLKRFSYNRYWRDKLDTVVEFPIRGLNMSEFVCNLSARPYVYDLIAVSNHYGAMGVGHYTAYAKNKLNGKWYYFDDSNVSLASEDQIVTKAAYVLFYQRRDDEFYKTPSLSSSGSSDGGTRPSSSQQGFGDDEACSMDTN
How it was run: as §1

Measured: log2 ratio of Biotin-Ahx-Ub-VS probe labelling

Chain of USP34 (Q70CQ2 whole entry, the tested form may be a part): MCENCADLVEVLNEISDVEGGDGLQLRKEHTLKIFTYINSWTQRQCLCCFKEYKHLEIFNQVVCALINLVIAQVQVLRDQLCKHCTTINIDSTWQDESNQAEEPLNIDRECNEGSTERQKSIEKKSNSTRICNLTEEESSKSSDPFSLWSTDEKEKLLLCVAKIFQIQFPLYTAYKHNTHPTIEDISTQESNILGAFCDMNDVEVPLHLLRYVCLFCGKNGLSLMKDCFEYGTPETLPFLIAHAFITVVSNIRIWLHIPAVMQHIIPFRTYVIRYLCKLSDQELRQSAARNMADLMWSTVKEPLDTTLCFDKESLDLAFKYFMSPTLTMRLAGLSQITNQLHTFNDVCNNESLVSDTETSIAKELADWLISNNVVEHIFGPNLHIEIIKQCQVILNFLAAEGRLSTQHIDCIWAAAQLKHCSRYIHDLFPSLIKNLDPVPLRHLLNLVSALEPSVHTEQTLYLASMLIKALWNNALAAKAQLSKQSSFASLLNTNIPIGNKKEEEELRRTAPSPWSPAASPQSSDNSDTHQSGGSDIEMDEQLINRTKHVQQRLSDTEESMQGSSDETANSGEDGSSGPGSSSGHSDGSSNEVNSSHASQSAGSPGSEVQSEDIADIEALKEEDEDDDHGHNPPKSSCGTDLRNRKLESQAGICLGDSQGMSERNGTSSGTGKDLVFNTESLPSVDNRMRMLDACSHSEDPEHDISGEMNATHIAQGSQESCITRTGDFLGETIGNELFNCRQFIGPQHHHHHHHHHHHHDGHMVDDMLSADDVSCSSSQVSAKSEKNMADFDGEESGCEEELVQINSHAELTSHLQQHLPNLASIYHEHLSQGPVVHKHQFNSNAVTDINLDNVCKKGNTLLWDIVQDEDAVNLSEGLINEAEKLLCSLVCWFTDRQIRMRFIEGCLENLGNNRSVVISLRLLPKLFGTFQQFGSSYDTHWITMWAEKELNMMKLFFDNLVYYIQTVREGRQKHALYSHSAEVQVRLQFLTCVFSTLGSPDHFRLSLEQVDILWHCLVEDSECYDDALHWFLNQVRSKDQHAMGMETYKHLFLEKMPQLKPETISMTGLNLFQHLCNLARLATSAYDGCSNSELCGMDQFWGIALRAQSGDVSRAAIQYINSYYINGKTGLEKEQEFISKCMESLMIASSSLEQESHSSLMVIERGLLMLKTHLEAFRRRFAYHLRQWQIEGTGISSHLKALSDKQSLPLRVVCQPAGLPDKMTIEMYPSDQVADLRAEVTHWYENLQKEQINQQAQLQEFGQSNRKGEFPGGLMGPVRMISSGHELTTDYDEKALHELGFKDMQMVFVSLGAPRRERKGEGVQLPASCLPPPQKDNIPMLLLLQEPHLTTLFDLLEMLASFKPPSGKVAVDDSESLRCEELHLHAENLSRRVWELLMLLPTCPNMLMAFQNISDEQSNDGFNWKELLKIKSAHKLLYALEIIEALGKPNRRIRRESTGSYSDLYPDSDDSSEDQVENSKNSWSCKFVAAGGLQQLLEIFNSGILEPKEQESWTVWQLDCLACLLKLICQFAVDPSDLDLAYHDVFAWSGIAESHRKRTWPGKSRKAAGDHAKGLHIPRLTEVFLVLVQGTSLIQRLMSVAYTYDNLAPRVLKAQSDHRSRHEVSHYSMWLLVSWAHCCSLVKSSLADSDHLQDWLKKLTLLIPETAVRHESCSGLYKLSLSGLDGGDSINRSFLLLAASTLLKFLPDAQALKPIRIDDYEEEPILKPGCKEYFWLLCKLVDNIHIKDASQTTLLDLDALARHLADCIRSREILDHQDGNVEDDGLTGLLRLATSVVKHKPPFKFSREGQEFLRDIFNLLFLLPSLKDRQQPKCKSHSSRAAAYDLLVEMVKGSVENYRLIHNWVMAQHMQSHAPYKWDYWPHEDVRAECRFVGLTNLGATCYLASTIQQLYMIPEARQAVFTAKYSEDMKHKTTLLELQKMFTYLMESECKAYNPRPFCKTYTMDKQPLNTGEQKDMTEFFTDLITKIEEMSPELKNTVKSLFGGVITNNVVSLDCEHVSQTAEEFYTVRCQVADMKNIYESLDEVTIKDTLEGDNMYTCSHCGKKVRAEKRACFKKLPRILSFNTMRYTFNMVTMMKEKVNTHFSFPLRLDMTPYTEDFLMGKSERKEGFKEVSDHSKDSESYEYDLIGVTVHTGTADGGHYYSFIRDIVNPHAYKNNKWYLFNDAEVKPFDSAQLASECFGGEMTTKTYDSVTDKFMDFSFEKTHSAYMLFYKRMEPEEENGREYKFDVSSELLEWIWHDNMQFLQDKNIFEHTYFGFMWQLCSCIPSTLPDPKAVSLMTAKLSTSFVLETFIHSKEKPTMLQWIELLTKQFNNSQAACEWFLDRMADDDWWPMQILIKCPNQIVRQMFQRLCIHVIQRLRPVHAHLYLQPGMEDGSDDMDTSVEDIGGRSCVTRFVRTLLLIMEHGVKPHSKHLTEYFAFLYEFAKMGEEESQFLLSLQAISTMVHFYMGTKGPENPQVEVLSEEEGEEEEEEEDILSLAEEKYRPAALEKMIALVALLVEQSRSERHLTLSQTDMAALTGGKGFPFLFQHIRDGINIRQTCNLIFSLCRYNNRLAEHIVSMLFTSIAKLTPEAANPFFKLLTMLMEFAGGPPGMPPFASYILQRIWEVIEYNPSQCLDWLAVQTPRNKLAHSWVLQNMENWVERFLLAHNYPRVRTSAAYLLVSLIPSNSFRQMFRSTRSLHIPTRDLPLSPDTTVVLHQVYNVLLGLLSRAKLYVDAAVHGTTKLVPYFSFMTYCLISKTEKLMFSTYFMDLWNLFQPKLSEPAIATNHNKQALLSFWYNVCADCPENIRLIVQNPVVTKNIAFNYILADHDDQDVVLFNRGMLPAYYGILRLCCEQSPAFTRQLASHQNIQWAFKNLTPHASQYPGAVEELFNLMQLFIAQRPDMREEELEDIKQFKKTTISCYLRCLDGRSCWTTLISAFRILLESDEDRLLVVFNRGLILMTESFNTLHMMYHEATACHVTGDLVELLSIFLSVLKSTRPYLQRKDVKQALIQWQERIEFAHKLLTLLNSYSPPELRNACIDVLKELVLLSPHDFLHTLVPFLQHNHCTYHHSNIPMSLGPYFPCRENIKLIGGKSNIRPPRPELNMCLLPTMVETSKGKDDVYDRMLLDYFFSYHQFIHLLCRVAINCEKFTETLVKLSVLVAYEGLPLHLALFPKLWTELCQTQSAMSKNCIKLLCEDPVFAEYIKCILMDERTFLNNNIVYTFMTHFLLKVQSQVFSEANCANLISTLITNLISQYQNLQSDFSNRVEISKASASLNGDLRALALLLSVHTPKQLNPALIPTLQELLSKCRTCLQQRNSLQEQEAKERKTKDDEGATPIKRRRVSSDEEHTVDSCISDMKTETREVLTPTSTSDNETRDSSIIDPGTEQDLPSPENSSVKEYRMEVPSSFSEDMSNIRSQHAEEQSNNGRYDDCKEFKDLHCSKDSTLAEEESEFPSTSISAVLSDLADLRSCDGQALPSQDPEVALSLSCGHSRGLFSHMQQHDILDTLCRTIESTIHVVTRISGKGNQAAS

Cl.O=C(CCl)NCc1ccnc(Oc2ccccc2F)c1
inactive: USP34 -0.267 | USP36 0.0203 | USP38 -0.00457 | USP39 0.295 | USP4 -0.0201
